Source: PubChem (several laboratories)
S1P4 agonist: activates the human S1P4 receptor | O95977 | S1P4-expressing cell line, agonist reporter assay | activation, % at 4.98 µM | 220,000 tested, 0.35% active | AID 1509; in the data active = activation above about 11%;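 note: 0% = DMSO vehicle and 100% = reference agonist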
Target sequence (O95977 whole entry, looked up): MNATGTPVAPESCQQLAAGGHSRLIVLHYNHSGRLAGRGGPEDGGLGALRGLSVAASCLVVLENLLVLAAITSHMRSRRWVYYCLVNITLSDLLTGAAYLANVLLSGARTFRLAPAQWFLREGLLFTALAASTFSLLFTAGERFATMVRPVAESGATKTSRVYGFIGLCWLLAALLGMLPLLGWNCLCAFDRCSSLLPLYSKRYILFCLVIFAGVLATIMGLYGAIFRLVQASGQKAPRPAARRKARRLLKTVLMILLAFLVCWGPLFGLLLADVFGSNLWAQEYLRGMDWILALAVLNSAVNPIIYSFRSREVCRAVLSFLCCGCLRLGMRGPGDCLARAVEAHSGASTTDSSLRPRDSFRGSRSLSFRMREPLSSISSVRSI
CHOP inhibitor: blocks CHOP induction under ER stress; CHO-K1 CHOP-promoter luciferase, tunicamycin-induced, 15-18 h; inhibition, % at 10 µM; 220,000 tested, 3.8% active;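 active = compounds that reduced the stress-induced luciferase reporter signal by more than about 70% of percent inhibition, limit read from the data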;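 note: 0% = tunicamycin plus vehicle and 100% = wells without tunicamycin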
Hsp70 activator: transcriptional activators of Hsp70 | HeLa Hsp70 promoter luciferase reporter, luminescence; scaled: vehicle 0, proteasome-inhibitor control 100% | activation, % at 10 µM | 200,000 tested, 0.04% active | AID 1203;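 active = activation above the mean across all tested compounds plus 3 SD, cutoff set per campaign, cut at about 5.5% in these data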;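 note: 100% = MG132 at 30 µM as the positive control and 0% = DMSO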
S1P4 antag: antagonists of human S1P4 receptor | S1P4-expressing cells, antagonist mode, reporter read-out | inhibition, % at 4.98 µM | 220,000 tested, 0.26% active; in the data active = inhibition above about 29%;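 note: 0% = wells stimulated with agonist and 100% = vehicle wells without agonist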
S1P4 ag conf: human S1P4 agonism, confirmation. 740 tested, 7% active. shares compounds with S1P4 agonist. activation, % at 4.98 µM. S1P4 agonist cell-based reporter assay; in the data active = activation above about 12%;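 note: 0% = vehicle and 100% = full reference agonist response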
S1P1 agonist: counter-screen for S1P4 agonists: agonists of human S1P1; shares compounds with S1P4 agonist; S1P1 agonist cell-based assay, activation; activation, % at 4.98 µM; 740 tested, 4% active; AID 1563; in the data active = activation above about 21%;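 note: 0% = vehicle wells and 100% = reference agonist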
Active calls of the source: *. An excerpt weighted towards active compounds, which were near 4.2% of everything screened.

`CCN(CC)c1ccc(/C=N/NC(=O)c2ccco2)c(O)c1` gave S1P4 agonist 2, CHOP inhibitor 62 and S1P4 antag 2.
Screening CC(C)c1ccc(/C=C2\C(=O)N(CCN3CCOCC3)C(=S)N2C)cc1 returned S1P4 agonist 43*, CHOP inhibitor 60, Hsp70 activator 1, S1P4 antag 4, S1P4 ag conf -1 and S1P1 agonist -4.
CCOC(=O)c1cc(NC(=O)c2ccc(OC)cc2)c(=O)oc1-c1ccccc1 was read as S1P4 agonist 22*, CHOP inhibitor 12, Hsp70 activator 0, S1P4 antag 13, S1P4 ag conf -2 and S1P1 agonist 10.
For O=C(c1nn2c(C(F)(F)F)cc(-c3ccco3)nc2c1Br)N1CCCc2ccccc21 the results were S1P4 agonist 2, CHOP inhibitor 46, Hsp70 activator 0 and S1P4 antag 3.
For Clc1cccc(-c2nc3nc4ccccc4nc3n2Cc2ccccc2)c1 the results were S1P4 agonist 0, CHOP inhibitor 9, Hsp70 activator 0 and S1P4 antag -10.
Screening Cc1c(NC(=O)Cn2ccc([N+](=O)[O-])n2)c(=O)n(-c2ccccc2)n1C returned S1P4 agonist 25*, CHOP inhibitor -2, Hsp70 activator 0, S1P4 antag -4, S1P4 ag conf -1 and S1P1 agonist -4.
For CC1(C)CC[C@]2(C(=O)O)CC[C@]3(C)C(=CC[C@@H]4[C@@]5(C)CC[C@H](O)C(C)(C)[C@@H]5CC[C@]43C)[C@@H]2C1 the results were CHOP inhibitor -30.
CN1CCN(Cc2c(O)ccc3cc(-c4ccccn4)c(=O)oc23)CC1 was read as S1P4 agonist 18*, CHOP inhibitor 12, Hsp70 activator 0, S1P4 antag 11, S1P4 ag conf 10 and S1P1 agonist 7.
Screening COc1cc(-n2c(=O)c3ccccc3n(Cc3cccc(C)c3)c2=O)cc(OC)c1OC returned S1P4 agonist 31*, CHOP inhibitor 29, Hsp70 activator 0, S1P4 antag 0, S1P4 ag conf 2 and S1P1 agonist -3.
For O=C(/C=C/c1cccc([N+](=O)[O-])c1)N1CCOCC1 the results were S1P4 agonist 1, CHOP inhibitor 16, Hsp70 activator 0 and S1P4 antag -24.
Screening Cc1nnc(N(Cc2ccco2)C(=O)c2ccc(C#N)cc2)s1 returned S1P4 agonist 0, CHOP inhibitor -8, Hsp70 activator 1 and S1P4 antag -5.
For COCCCN1C(=O)c2ccc(C(=O)OCC(=O)NCCc3ccccc3)cc2C1=O the results were S1P4 agonist 16*, CHOP inhibitor 7, Hsp70 activator 0, S1P4 antag 0, S1P4 ag conf -2 and S1P1 agonist 3.
`O=C(N/N=C/c1cn(-c2cccs2)nc1-c1ccccc1)c1ccccc1Br` gave S1P4 agonist 11*, CHOP inhibitor 29, Hsp70 activator 0, S1P4 antag 1, S1P4 ag conf -2 and S1P1 agonist 1.
Screening Cc1cc2c(ncn2C(C)C)c(N)c1C returned S1P4 agonist -1, CHOP inhibitor 28, Hsp70 activator 0 and S1P4 antag -10.
Cc1ccc(NC(=O)Nc2ccc(F)cc2)cc1Cl was read as S1P4 agonist 0, CHOP inhibitor 67, Hsp70 activator 0 and S1P4 antag -6.
For CC(C)CC(=O)NC(c1ccccc1Cl)c1c(O)ccc2ccccc12 (stereo unspecified) the results were S1P4 agonist 13*, CHOP inhibitor 39, Hsp70 activator 0, S1P4 antag -8, S1P4 ag conf -1 and S1P1 agonist 0.
For CCc1ccc(OCCCC(=O)NCc2ccccc2)cc1 the results were S1P4 agonist 0, CHOP inhibitor 3, Hsp70 activator 0 and S1P4 antag 7.
Screening CSc1scc2c1-c1nc(SCC(=O)C(C)(C)C)ncc1CC2 returned S1P4 agonist 1, CHOP inhibitor 39 and S1P4 antag 1.
`CCOC(=O)CS(=O)(=O)c1ccc(O)cc1` gave S1P4 agonist 22*, CHOP inhibitor 5, Hsp70 activator 0, S1P4 antag -10, S1P4 ag conf -2 and S1P1 agonist -1.
